The panel holds about 83,000 compounds, 20% with a hit somewhere; the sample as a whole holds those more often.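 Assay: single dose, 48 h. Readout: percent growth (0 = no net growth; negative = cell death). Active: <10.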 Unmarked numbers belong to inactive results. Active and inactive are the calls of the source.
How the values were obtained:
Assay in all cases: NCI-60 one-dose screen, 48 h (100 = growth as untreated, 0 = no growth, -100 = all killed)
Conditions in all cases: 10 µM
RPMI-8226 leukemia = tested on: RPMI-8226 leukemia
OVCAR-8 ovarian = tested on: OVCAR-8 ovarian
OVCAR-5 ovarian = tested on: OVCAR-5 ovarian
OVCAR-4 ovarian = tested on: OVCAR-4 ovarian
SK-OV-3 ovarian = tested on: SK-OV-3 ovarian
IGROV1 ovarian = tested on: IGROV1 ovarian
OVCAR-3 ovarian = tested on: OVCAR-3 ovarian
HS 578T breast = tested on: HS 578T breast
NCI/ADR-RES ovarian = tested on: NCI/ADR-RES ovarian
T-47D breast = tested on: T-47D breast
BT-549 breast = tested on: BT-549 breast
MDA-MB-435 melanoma = tested on: MDA-MB-435 melanoma
SW-620 colon = tested on: SW-620 colon
MCF7 breast = tested on: MCF7 breast
HCT-116 colon = tested on: HCT-116 colon
HCC-2998 colon = tested on: HCC-2998 colon
KM12 colon = tested on: KM12 colon

What does the source list for `COC(=O)C(C(C[N+](=O)[O-])c1ccccc1)=P(c1ccccc1)(c1ccccc1)c1ccccc1` (stereo not drawn)?
growth (RPMI-8226 leukemia): -28.2% (active); growth (OVCAR-8 ovarian): 93.4%; growth (OVCAR-5 ovarian): 96.5%; growth (OVCAR-4 ovarian): 98.3%; growth (SK-OV-3 ovarian): 95.7%; growth (IGROV1 ovarian): 66%; growth (OVCAR-3 ovarian): 89.5%; growth (HS 578T breast): 110%; growth (NCI/ADR-RES ovarian): 103%; growth (T-47D breast): 83.9%; growth (BT-549 breast): 93%; growth (MDA-MB-435 melanoma): 49.5%; growth (SW-620 colon): 69.8%; growth (MCF7 breast): 30.2%; growth (HCT-116 colon): 4.02% (active); growth (HCC-2998 colon): 101%; growth (KM12 colon): 88.3%

Which results are given for `COc1ccc([N+](=O)[O-])c(C(=O)O)c1`?
growth (RPMI-8226 leukemia): 110%; growth (OVCAR-8 ovarian): 101%; growth (OVCAR-5 ovarian): 102%; growth (OVCAR-4 ovarian): 102%; growth (SK-OV-3 ovarian): 99.1%; growth (IGROV1 ovarian): 108%; growth (OVCAR-3 ovarian): 102%; growth (HS 578T breast): 98.1%; growth (NCI/ADR-RES ovarian): 110%; growth (T-47D breast): 93.3%; growth (BT-549 breast): 102%; growth (MDA-MB-435 melanoma): 97.9%; growth (SW-620 colon): 101%; growth (MCF7 breast): 93.8%; growth (HCT-116 colon): 103%; growth (HCC-2998 colon): 106%; growth (KM12 colon): 100%

Which growth (RPMI-8226 leukemia) does the source give for `O=C(Nc1cccc(-n2cc(-c3ccncc3)c(-c3ccc(O)c(Cl)c3)n2)c1)c1cc(C(F)(F)F)cc(C(F)(F)F)c1` here?
Its growth is 28.8%.

And the growth (OVCAR-8 ovarian)?
The growth was 42.9%.

What about the growth (OVCAR-5 ovarian) of the same compound?
Its growth is 75%.

What about the growth (OVCAR-4 ovarian) of the same compound?
The growth was 53.9%.

What about the growth (SK-OV-3 ovarian) of the same compound?
Its growth is 87.7%.

And the growth (IGROV1 ovarian)?
The growth was 71.8%.

And the growth (OVCAR-3 ovarian)?
Its growth is 35.7%.

What about the growth (HS 578T breast) of the same compound?
The growth was 60.2%.

What about the growth (NCI/ADR-RES ovarian) of the same compound?
Its growth is 58.5%.

What about the growth (T-47D breast) of the same compound?
The growth was 25.6%.

What about the growth (BT-549 breast) of the same compound?
Its growth is 79.7%.

And the growth (MDA-MB-435 melanoma)?
Its growth is 52%.

What about the growth (SW-620 colon) of the same compound?
Its growth is 67.7%.

What about the growth (MCF7 breast) of the same compound?
The growth was 27.3%.

And the growth (HCT-116 colon)?
Its growth is 44.1%.

And the growth (HCC-2998 colon)?
The growth was 33.3%.

And the growth (KM12 colon)?
The growth was 27.1%.

For `C/C(N)=C(\C#N)C(=O)c1ccccc1`, which growth (RPMI-8226 leukemia) is on record?
The growth was 99.2%.

What about the growth (OVCAR-8 ovarian) of the same compound?
The growth was 103%.

What about the growth (OVCAR-5 ovarian) of the same compound?
Its growth is 97.9%.

And the growth (OVCAR-4 ovarian)?
Its growth is 104%.

What about the growth (SK-OV-3 ovarian) of the same compound?
The growth was 99.5%.

What about the growth (IGROV1 ovarian) of the same compound?
The growth was 101%.

And the growth (OVCAR-3 ovarian)?
Its growth is 112%.

What about the growth (HS 578T breast) of the same compound?
Its growth is 111%.

What about the growth (NCI/ADR-RES ovarian) of the same compound?
The growth was 105%.

And the growth (T-47D breast)?
The growth was 94.1%.

And the growth (BT-549 breast)?
Its growth is 113%.

What about the growth (MDA-MB-435 melanoma) of the same compound?
The growth was 100%.

What about the growth (SW-620 colon) of the same compound?
The growth was 106%.

And the growth (MCF7 breast)?
Its growth is 96.6%.

What about the growth (HCT-116 colon) of the same compound?
The growth was 102%.

What about the growth (HCC-2998 colon) of the same compound?
Its growth is 102%.

And the growth (KM12 colon)?
Its growth is 107%.

Which growth (RPMI-8226 leukemia) does the source give for `CCOC(=O)N/N=C\C(C)=N\NC(=O)OCC` here?
Its growth is 98.8%.

What about the growth (OVCAR-8 ovarian) of the same compound?
The growth was 99%.

What about the growth (OVCAR-5 ovarian) of the same compound?
Its growth is 100%.

And the growth (OVCAR-4 ovarian)?
Its growth is 102%.

And the growth (SK-OV-3 ovarian)?
Its growth is 98.7%.

And the growth (IGROV1 ovarian)?
Its growth is 108%.

What about the growth (OVCAR-3 ovarian) of the same compound?
The growth was 106%.

And the growth (HS 578T breast)?
Its growth is 115%.

What about the growth (NCI/ADR-RES ovarian) of the same compound?
Its growth is 97.9%.

What about the growth (T-47D breast) of the same compound?
Its growth is 99.9%.

And the growth (BT-549 breast)?
Its growth is 99.8%.

What about the growth (MDA-MB-435 melanoma) of the same compound?
The growth was 88.8%.

What about the growth (SW-620 colon) of the same compound?
Its growth is 99%.

And the growth (MCF7 breast)?
The growth was 99.5%.

What about the growth (HCT-116 colon) of the same compound?
Its growth is 104%.

What about the growth (HCC-2998 colon) of the same compound?
The growth was 111%.

And the growth (KM12 colon)?
The growth was 102%.

For `O=C(Nc1nc(-c2ccccc2Cl)cs1)c1cc(-c2ccc(Cl)cc2)nc2ccc(Cl)cc12`, which growth (RPMI-8226 leukemia) is on record?
Its growth is 14%.

What about the growth (OVCAR-8 ovarian) of the same compound?
Its growth is 1.38% (active).

What about the growth (OVCAR-5 ovarian) of the same compound?
Its growth is 102%.

What about the growth (OVCAR-4 ovarian) of the same compound?
Its growth is 44%.

What about the growth (SK-OV-3 ovarian) of the same compound?
Its growth is 82%.

What about the growth (IGROV1 ovarian) of the same compound?
The growth was 24.4%.

What about the growth (OVCAR-3 ovarian) of the same compound?
The growth was 2.87% (active).

What about the growth (HS 578T breast) of the same compound?
Its growth is 14.9%.

What about the growth (NCI/ADR-RES ovarian) of the same compound?
Its growth is 2.23% (active).

And the growth (T-47D breast)?
The growth was 64.3%.

What about the growth (BT-549 breast) of the same compound?
Its growth is -9.33% (active).

And the growth (MDA-MB-435 melanoma)?
The growth was -46.9% (active).

What about the growth (SW-620 colon) of the same compound?
Its growth is 26.7%.

What about the growth (MCF7 breast) of the same compound?
Its growth is 11.2%.

What about the growth (HCT-116 colon) of the same compound?
The growth was 6.81% (active).

What about the growth (HCC-2998 colon) of the same compound?
Its growth is 90.7%.

And the growth (KM12 colon)?
Its growth is 12.4%.

Which results are given for `CCOC(=O)c1ccoc1`?
growth (RPMI-8226 leukemia): 102%; growth (OVCAR-8 ovarian): 101%; growth (OVCAR-5 ovarian): 90.7%; growth (OVCAR-4 ovarian): 104%; growth (SK-OV-3 ovarian): 93.3%; growth (IGROV1 ovarian): 101%; growth (OVCAR-3 ovarian): 101%; growth (HS 578T breast): 100%; growth (NCI/ADR-RES ovarian): 108%; growth (T-47D breast): 94.3%; growth (BT-549 breast): 98.4%; growth (MDA-MB-435 melanoma): 107%; growth (SW-620 colon): 100%; growth (MCF7 breast): 95.1%; growth (HCT-116 colon): 97.1%; growth (HCC-2998 colon): 113%; growth (KM12 colon): 104%

Which growth (RPMI-8226 leukemia) does the source give for `CN(C)CCN1C(=O)c2cccc3c(-c4ccc5ncn(C6CCCCC6)c5c4)ccc(c23)C1=O` here?
Its growth is 7.51% (active).

And the growth (OVCAR-8 ovarian)?
The growth was 14.7%.

What about the growth (OVCAR-5 ovarian) of the same compound?
The growth was 35.8%.

What about the growth (OVCAR-4 ovarian) of the same compound?
The growth was 30.8%.

And the growth (SK-OV-3 ovarian)?
The growth was 23%.

And the growth (IGROV1 ovarian)?
Its growth is 20.4%.

And the growth (OVCAR-3 ovarian)?
The growth was 37.6%.

And the growth (HS 578T breast)?
Its growth is 40.8%.

And the growth (NCI/ADR-RES ovarian)?
The growth was 20.1%.

What about the growth (T-47D breast) of the same compound?
Its growth is 27.8%.

And the growth (BT-549 breast)?
Its growth is 56.5%.

And the growth (MDA-MB-435 melanoma)?
Its growth is 39.9%.

And the growth (SW-620 colon)?
The growth was 21.4%.

What about the growth (MCF7 breast) of the same compound?
The growth was 12.1%.

And the growth (HCT-116 colon)?
The growth was 8.6% (active).

And the growth (HCC-2998 colon)?
The growth was 39.8%.

And the growth (KM12 colon)?
Its growth is 24.8%.

Which growth (RPMI-8226 leukemia) does the source give for `COc1ccc(-c2nn(-c3cccc(NC(=O)Nc4cccc(C(F)(F)F)c4)c3)cc2-c2ccncc2)cc1Cl` here?
Its growth is -11% (active).

And the growth (OVCAR-8 ovarian)?
The growth was -4.63% (active).

And the growth (OVCAR-5 ovarian)?
Its growth is 56.1%.

What about the growth (OVCAR-4 ovarian) of the same compound?
Its growth is 18.1%.

What about the growth (SK-OV-3 ovarian) of the same compound?
Its growth is 20.4%.

What about the growth (IGROV1 ovarian) of the same compound?
Its growth is 14.5%.

And the growth (OVCAR-3 ovarian)?
Its growth is 3.89% (active).

What about the growth (HS 578T breast) of the same compound?
Its growth is 32.5%.

What about the growth (NCI/ADR-RES ovarian) of the same compound?
Its growth is 0.659% (active).

And the growth (T-47D breast)?
The growth was -6.95% (active).

And the growth (BT-549 breast)?
The growth was 8.32% (active).

What about the growth (MDA-MB-435 melanoma) of the same compound?
The growth was -35.8% (active).

And the growth (SW-620 colon)?
Its growth is 17.4%.

And the growth (MCF7 breast)?
The growth was 5.79% (active).

What about the growth (HCT-116 colon) of the same compound?
The growth was 9.6% (active).

What about the growth (HCC-2998 colon) of the same compound?
Its growth is 30.5%.

What about the growth (KM12 colon) of the same compound?
Its growth is 0.879% (active).
